From PubChem BioAssay AID1851 (National Center for Advancing Translational Sciences (NCATS), 2009) come the findings set out here.

Out of some 16,000 compounds screened, about 5,100 (32%) were called active. Roughly 25% stayed inconclusive and do not appear here. This is one part of the list. Values without a mark were called inactive. Calls follow the shape of the dose curve; as a rule, active = well fitted curve in the direction sought with a large enough effect; inconclusive = small, poorly fitted or top-dose-only effect, or effect the other way; inactive = no such curve, though single readings can be large or run the other way.
% is scaled to controls: 0 for no effect and ±100 for the full control effect.

The experiment deals with Cytochrome P450 3A4 (Homo sapiens) (UniProt P08684). Kind of experiment: Cytochrome panel assay with activity outcomes. To be noted: recombinant CYP, pro-luciferin dealkylation, luminescence, p450-cyp3a4; series mostly up to 57.1 µM; activity, negative = inhibition: at the top concentration.
Cytochrome P450 3A4 (Homo sapiens), sequence (P08684 whole entry, looked up): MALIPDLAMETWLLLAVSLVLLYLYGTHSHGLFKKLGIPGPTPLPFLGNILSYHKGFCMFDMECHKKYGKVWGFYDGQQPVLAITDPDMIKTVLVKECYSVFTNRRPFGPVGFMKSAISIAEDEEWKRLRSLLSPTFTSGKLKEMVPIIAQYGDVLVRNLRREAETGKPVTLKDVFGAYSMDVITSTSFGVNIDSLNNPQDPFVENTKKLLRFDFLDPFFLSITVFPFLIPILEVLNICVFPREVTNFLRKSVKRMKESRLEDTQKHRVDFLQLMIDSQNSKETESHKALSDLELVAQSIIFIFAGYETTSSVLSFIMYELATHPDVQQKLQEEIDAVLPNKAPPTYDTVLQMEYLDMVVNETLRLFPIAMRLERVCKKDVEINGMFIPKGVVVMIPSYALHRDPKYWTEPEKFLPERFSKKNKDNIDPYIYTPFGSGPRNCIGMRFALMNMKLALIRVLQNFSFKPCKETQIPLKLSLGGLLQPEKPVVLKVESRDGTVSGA
Take `CCC(=O)N[C@@H]1CCc2cccc(OC)c2C1`: the “activity, negative = inhibition” value was -19%.
For the molecule `O=S(=O)(Nc1ccc2c(c1)OCCO2)c1cccc2cccnc12`, the half-maximal activity concentration (AC50) is 15.8 µM (active).
In the case of `CN(C)C(=O)/N=N\C(=O)N(C)C`, the “activity, negative = inhibition” value was -6.3%.
The same measure, in the same setting: the figure for `CCc1c(O)nc2sc3ccccc3n2c1=O` is -8.69%; for `CCc1ccc(-c2ccc(C(=O)C(F)(F)F)[nH]2)cc1` it is 13.7%.
`C/C(CC(=O)NCc1ccco1)=N\NC(=O)Cc1cccc2ccccc12`: the “activity, negative = inhibition” value is -8.55% [at 2.29 µM].
For the molecule `Cc1nc(NC(=O)c2ccccc2)sc1-c1csc(Nc2ccc(F)cc2)n1`, the AC50 is 10 µM (active).
Turning to `Cc1snc(SCC(=O)N/N=C(\N)COc2cccc(C(F)(F)F)c2)c1C#N`, the AC50 (as a rule, the concentration giving half of the maximal activity seen) was 3.16 µM (active).
Take `COc1ccccc1-c1cncnc1NCc1cccnc1`: the AC50 is 0.501 µM (active).
In the case of `COc1cccc(-c2cc(C(=O)N/N=C/c3ccc(OC)c(COC(C)=O)c3)c3ccccc3n2)c1`, the concentration at half-maximal activity (AC50) was 1.78 µM (active).
Regarding `NCCCCN`, the “activity, negative = inhibition” value is 6.31%.
The same measure, in the same setting: the value for `COc1cc(C)ccc1OCCOc1cc(C)ccc1Cl` was 5.86% [at 2.29 µM].
Take `Cc1noc(C)c1-c1cncnc1N1CCN(C)CC1`: the concentration at half-maximal activity (AC50) is 12.6 µM (active).
The same measure, in the same setting: the figure for `CN(C)c1ncnc2ccc(-c3cccc(C#N)c3)cc12` is 12.6 µM (active).
Turning to `Nc1ncnc2c1ncn2[C@H]1O[C@@H](C(=O)OCCO)[C@@H](O)[C@H]1O`, the “activity, negative = inhibition” value was -12.9% [at 11.4 µM].
Same read-out and setting: the value for `O=C(Oc1ccccc1)N1CCC2(CCCN(c3ncccn3)C2)CC1` was -28.9%.
Turning to `O=c1c(-c2ccccc2)nc2cncnc2n1-c1ccccc1`, the “activity, negative = inhibition” value is -27.5%.
`COc1ccc(NC(=O)CSc2ccc3c4c(cccc24)C(=O)c2ccccc2-3)cc1`: the AC50 is 1 µM (active).
On the same count and under the same terms, the figure for `CCNc1ncc2nc(-c3ccccc3)c(=O)n(Cc3cccs3)c2n1` is 15.8 µM (active).
As for `O=C(N/N=C1/C[C@@H](O)[C@@H](O)[C@@H]2[C@@H]3C(=O)N(Cc4ccccc4)C(=O)[C@H]3CC[C@H]12)OCc1ccccc1`, the activity, negative = inhibition was -21.6% [at 11.4 µM].
Still for that read-out and setting: the value for `COc1ccc2[nH]c3cc4c(=O)c5cc(OC)ccc5[nH]c4cc3c(=O)c2c1` was -0.294% [at 11.4 µM].
Regarding `Cc1cccc(N/C(N)=N/c2nc(C)cc(C)n2)c1`, the “activity, negative = inhibition” value was -11.7%.
On the same count and under the same terms, the figure for `CSc1nc(NC2CCCC2)c([N+](=O)[O-])c(NC2CCCC2)n1` is -23.7%.
As for `CC(C)C(NC(=O)OCc1ccccc1)C(=O)O` (configuration not stated), the “activity, negative = inhibition” value is 2.93%.
On to `COc1ccc(/C=C(/NC(C)=O)C(=O)O)cc1`, for which the activity, negative = inhibition was 4.62% [at 2.29 µM].
Take `CN(C)c1ccc(NC(=O)CSc2nc(N)c(C(=O)Nc3ccc(N(C)C)cc3)s2)cc1`: the AC50 is 4.47 µM (active).
Same read-out and setting: the value for `Cc1oc(-c2ccccc2F)nc1CSCC(=O)NCc1ccc2c(c1)OCO2` was 1 µM (active).
Turning to `O=C1NCCc2c1[nH]c1ccccc21`, the activity, negative = inhibition was 17.8% [at 2.29 µM].
On the same count and under the same terms, the figure for `Cc1nc2cnc(N(C)C)nc2n(CCC#N)c1=O` is -17.2%; for `CCCn1cnc2c1c(=O)n(CCCCC(C)=O)c(=O)n2C` it is -14.5%.
As for `CC(=O)NCCNc1nc(-c2ccccc2C)nc2ccccc12`, the concentration at half-maximal activity (AC50) is 5.01 µM (active).
Turning to `CN1CCN(c2ncc3nc(-c4cccc(C#N)c4)c(=O)n(C)c3n2)CC1`, the “activity, negative = inhibition” value is 7.43%.
